Test results from PubChem BioAssay AID1159580 (chemical genetic matrix, 2015).
The campaign covered roughly 5,500 compounds. About 2,000 (36%) were called active. Roughly 18% stayed inconclusive and do not appear here. No stated cut-off is given here; in the data, active means normalized growth mostly below about 0.91 (no sharp cut-off); inconclusive means no clear call, values can overlap the other calls; inactive means mostly above about 0.92. Some of the results follow.

Test: chemical genetic growth profiling, strain panel (AID 1159580);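 further: tested at 20 µM; growth read once vehicle control cultures reached saturation at 30 °C; 1 = growth at the plate median or of vehicle wells; lower values mean less growth of the strain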
Conditions: growth OD

Measured: normalized growth

COC(=O)[C@@H]1C(O)CC[C@H]2CN3CCc4c([nH]c5ccccc45)[C@@H]3C[C@@H]21 (some centres not stated)
inactive: S. cerevisiae deletion strains, locus YJR075W, strain HOC1, active compounds read low 0.993 | S. cerevisiae deletion strains, locus YKL009W, strain mrt4, active compounds read low 0.968 | S. cerevisiae deletion strains, locus YKL068W, active compounds read low 0.982 | S. cerevisiae deletion strains, locus YKL085W, strain MDH1 (second series), active compounds read low 0.982 | S. cerevisiae deletion strains, locus YKL085W, strain MDH1, active compounds read low 0.982 | S. cerevisiae deletion strains, locus YKL160W, strain elf1, active compounds read low 1.01 | S. cerevisiae deletion strains, locus YKL190W, strain CNB1, active compounds read low 0.994 | S. cerevisiae deletion strains, locus YKR001C, strain vps1, active compounds read low 0.979 | S. cerevisiae deletion strains, locus YKR026C, strain gcn3, active compounds read low 1.01 | S. cerevisiae deletion strains, locus YKR091W, strain srl3, active compounds read low 1.02 | S. cerevisiae deletion strains, locus YLL001W, strain dnm1, active compounds read low 1.02 | S. cerevisiae deletion strains, locus YLL026W, active compounds read low 1.01 | S. cerevisiae deletion strains, locus YLL041C, strain sdh2, active compounds read low 1.02 | S. cerevisiae deletion strains, locus YLR027C, strain aat2, active compounds read low 1.01 | S. cerevisiae deletion strains, locus YLR039C, strain RIC1, active compounds read low 0.977 | S. cerevisiae deletion strains, locus YLR058C, strain SHM2, active compounds read low 0.988 | S. cerevisiae deletion strains, locus YLR102C, strain apc9, active compounds read low 0.995 | S. cerevisiae deletion strains, locus YLR113W, strain HOG1, active compounds read low 1 | S. cerevisiae deletion strains, locus YLR221C, strain rsa3, active compounds read low 1 | S. cerevisiae deletion strains, locus YLR258W, strain gsy2, active compounds read low 1.01 | S. cerevisiae deletion strains, locus YLR262C, strain YPT6 (second series), active compounds read low 1 | S. cerevisiae deletion strains, locus YLR262C, strain YPT6, active compounds read low 0.962 | S. cerevisiae deletion strains, locus YLR268W, strain sec22, active compounds read low 1.01 | S. cerevisiae deletion strains, locus YLR320W, strain mms22, active compounds read low 1.01 | S. cerevisiae deletion strains, locus YLR330W, strain CHS5, active compounds read low 0.996 | S. cerevisiae deletion strains, locus YLR342W, strain FKS1 (second series), active compounds read low 0.978 | S. cerevisiae deletion strains, locus YLR342W, strain FKS1, active compounds read low 1.01 | S. cerevisiae deletion strains, locus YLR357W, strain rsc2, active compounds read low 1.01 | S. cerevisiae deletion strains, locus YLR370C, strain arc18, active compounds read low 1.02 | S. cerevisiae deletion strains, locus YLR371W, strain rom2, active compounds read low 0.976 | S. cerevisiae deletion strains, locus YLR384C, strain iki3, active compounds read low 1.02 | S. cerevisiae deletion strains, locus YLR418C, strain cdc73, active compounds read low 1.05 | S. cerevisiae deletion strains, locus YML016C, strain PPZ1, active compounds read low 0.983 | S. cerevisiae deletion strains, locus YML032C, strain rad52, active compounds read low 0.971 | S. cerevisiae deletion strains, locus YML120C, strain ndi1, active compounds read low 1.02 | S. cerevisiae deletion strains, locus YML124C, strain tub3, active compounds read low 0.991 | S. cerevisiae deletion strains, locus YMR058W, strain fet3, active compounds read low 1.01 | S. cerevisiae deletion strains, locus YMR078C, strain ctf18, active compounds read low 0.988 | S. cerevisiae deletion strains, locus YMR125W, strain sto1, active compounds read low 1 | S. cerevisiae deletion strains, locus YMR129W, active compounds read low 1.01 | S. cerevisiae deletion strains, locus YMR205C, strain PFK2, active compounds read low 1.03 | S. cerevisiae deletion strains, locus YMR223W, strain ubp8, active compounds read low 0.97 | S. cerevisiae deletion strains, locus YMR231W, strain pep5, active compounds read low 1.01 | S. cerevisiae deletion strains, locus YMR263W, strain SAP30, active compounds read low 0.995 | S. cerevisiae deletion strains, locus YMR307W, strain GAS1, active compounds read low 1 | S. cerevisiae deletion strains, locus YNL067W, strain RPL9B, active compounds read low 1.01 | S. cerevisiae deletion strains, locus YNL071W, strain lat1, active compounds read low 1.02 | S. cerevisiae deletion strains, locus YNL128W, strain TEP1, active compounds read low 1 | S. cerevisiae deletion strains, locus YNL153C, strain GIM3, active compounds read low 1.01 | S. cerevisiae deletion strains, locus YNL183C, strain NPR1, active compounds read low 0.973 | S. cerevisiae deletion strains, locus YNL209W, strain ssb2, active compounds read low 1.01 | S. cerevisiae deletion strains, locus YNL233W, strain BNI4, active compounds read low 1.01 | S. cerevisiae deletion strains, locus YNL248C, strain rpa49, active compounds read low 1.01 | S. cerevisiae deletion strains, locus YNL250W, strain rad50, active compounds read low 0.975 | S. cerevisiae deletion strains, locus YNL271C, strain bni1, active compounds read low 0.987 | S. cerevisiae deletion strains, locus YNL298W, strain CLA4, active compounds read low 0.975 | S. cerevisiae deletion strains, locus YNL307C, strain MCK1, active compounds read low 0.996 | S. cerevisiae deletion strains, locus YNL322C, strain KRE1 (second series), active compounds read low 1.01 | S. cerevisiae deletion strains, locus YNL322C, strain KRE1, active compounds read low 0.99 | S. cerevisiae deletion strains, locus YNR049C, strain mso1, active compounds read low 1.01 | S. cerevisiae deletion strains, locus YNR052C, strain pop2, active compounds read low 0.989 | S. cerevisiae deletion strains, locus YOL006C, strain TOP1, active compounds read low 1.01 | S. cerevisiae deletion strains, locus YOL012C, strain htz1 0.815 | S. cerevisiae deletion strains, locus YOL147C, strain pex11, active compounds read low 0.99 | S. cerevisiae deletion strains, locus YOR001W, strain rrp6, active compounds read low 1.02 | S. cerevisiae deletion strains, locus YOR061W, strain CKA2, active compounds read low 0.996 | S. cerevisiae deletion strains, locus YOR069W, strain VPS5, active compounds read low 0.992 | S. cerevisiae deletion strains, locus YOR070C, strain gyp1, active compounds read low 1.02 | S. cerevisiae deletion strains, locus YOR080W, strain dia2, active compounds read low 1.01 | S. cerevisiae deletion strains, locus YOR083W, strain WHI5, active compounds read low 1 | S. cerevisiae deletion strains, locus YOR106W, strain vam3, active compounds read low 0.997 | S. cerevisiae deletion strains, locus YOR136W, strain idh2, active compounds read low 0.99 | S. cerevisiae deletion strains, locus YOR144C, strain elg1, active compounds read low 0.983 | S. cerevisiae deletion strains, locus YOR184W, strain ser1, active compounds read low 0.981 | S. cerevisiae deletion strains, locus YOR231W, strain MKK1, active compounds read low 1.02 | S. cerevisiae deletion strains, locus YOR265W, strain rbl2, active compounds read low 0.998 | S. cerevisiae deletion strains, locus YOR270C, strain vph1, active compounds read low 1 | S. cerevisiae deletion strains, locus YOR290C, strain snf2, active compounds read low 0.971 | S. cerevisiae deletion strains, locus YOR316C, strain cot1, active compounds read low 0.981 | S. cerevisiae deletion strains, locus YPL051W, strain arl3, active compounds read low 0.995 | S. cerevisiae deletion strains, locus YPL055C, strain LGE1, active compounds read low 1.01 | S. cerevisiae deletion strains, locus YPL078C, strain atp4, active compounds read low 1.03 | S. cerevisiae deletion strains, locus YPL106C, strain sse1, active compounds read low 1 | S. cerevisiae deletion strains, locus YPL240C, strain hsp82, active compounds read low 1.01 | S. cerevisiae deletion strains, locus YPL241C, strain CIN2, active compounds read low 0.99 | S. cerevisiae deletion strains, locus YPL256C, strain CLN2, active compounds read low 1 | S. cerevisiae deletion strains, locus YPR119W, strain clb2, active compounds read low 0.994 | S. cerevisiae deletion strains, locus YPR141C, strain kar3, active compounds read low 0.981 | S. cerevisiae deletion strains, locus YPR163C, strain tif3, active compounds read low 0.988 | S. cerevisiae deletion strains, locus YPR167C, strain met16, active compounds read low 0.994 | S. cerevisiae deletion strains, strain wtn01, active compounds read low 0.995 | S. cerevisiae strains, strain wild type, active compounds read low 0.998
